Assay outcomes (PubChem BioAssay)
SKKanGAS inh = SKKanGAS growth inhibition | S. pyogenes SKKanGAS, kanamycin growth, BacTiter-Glo, 6 h | inhibition, % at 7.5 µM | 300,000 compounds, 1.3% hits;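 active = mean replicate score, as percent of positive control median, at least 50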;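 note: strain carries kanamycin resistance gene driven by streptokinase promoter and grows in 40 µg/ml kanamycin; loss of luminescence reflects streptokinase promoter inhibition or plain growth inhibition; 0% = median of DMSO wells and 100% = positive control at its reference dose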
NLRP3 yeast inh = blocks the NALP3 inflammasome reconstituted in yeast. Yeast reconstituted NLRP3/ASC/caspase-1, beta-gal luminescence, 24 h. inhibition, % at 10 µM. 330,000 compounds, 0.39% hits. AID 2825;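 active = inhibition of 50% or more; inactive = inhibition below 50%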;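 note: plate controls were induced DMSO wells for no effect and uninduced yeast grown without galactose for full effect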
tim23-1 inh = tim23-1 yeast growth inhibition; S. cerevisiae tim23-1 growth, BacTiter-Glo luminescence, 24 h; inhibition, % at 20 µM; 330,000 compounds, 1.3% hits; AID 463212;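 active = growth inhibition of the mutant yeast at or above 50%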;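 note: temperature-sensitive mutant grown at 25 °C; plate controls were DMSO-treated mutant yeast for no effect and medium wells lacking yeast for full effect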
TIM10 inh = inhibits growth of TIM10 yeast strain | S. cerevisiae TIM10 strain growth, BacTiter-Glo luminescence, 24 h | inhibition, % at 10 µM | 330,000 compounds, 1.4% hits | AID 463195;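 active = inhibition of 40% or more at the single tested concentration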;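 note: wild-type TIM10 isogenic control strain grown at permissive 25 °C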
tim10-1 inh = tim10-1 yeast growth inhibition | inhibition, % at 20 µM | AID 463190 | S. cerevisiae tim10-1 ts strain growth, BacTiter-Glo, 24 h | 330,000 compounds, 2.2% hits;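 active = inhibition of at least 40%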;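 note: mutant grown at 25 °C; 0% = DMSO wells with yeast and 100% = wells holding no yeast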
PfHsp90 yeast 2 = reduces growth (ATP signal) of yeast expressing P. falciparum Hsp90; S. cerevisiae expressing PfHsp90, BacTiter-Glo ATP, 48 h; yeast lacking PDR1 and PDR3 efflux regulators; 310,000 compounds, 0.32% hits; inhibition, % at 9.4 µM;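 active = every replicate shows inhibition above about 80%, whatever the replicate mean, limit read from the data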;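 note: 0% = DMSO neutral controls and 100% = 20 µM radicicol positive controls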
tim10-1 confirm = tim10-1 yeast growth inhibition, confirmed | shares compounds with tim10-1 inh | S. cerevisiae tim10-1 ts strain growth, BacTiter-Glo, 24 h | inhibition, % at 20 µM | 7,400 compounds, 56% hits | AID 463213;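 active = inhibition of yeast growth at or above a set limit in either of two repeat tests at 20 µM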;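 note: tim10-1 mutant grown at permissive 25 °C to find synthetic lethal compounds; 0% = DMSO yeast wells and 100% = medium wells without yeast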
tim10 confirm = TIM10 yeast growth inhibition, confirmed; S. cerevisiae tim10 strain growth, BacTiter-Glo luminescence, 24 h; 4,600 compounds, 63% hits; inhibition, % at 10 µM; shares compounds with TIM10 inh; AID 463215;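 active = inhibition of yeast growth at or above a set limit in either of two replicates at 10 µM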;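 note: this counterscreen used the strain with wild-type TIM10; 0% = yeast with DMSO and 100% = medium wells lacking yeast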
* = called active by the depositor; · = no result shown. A selection: hits, their analogues and other compounds. The true share with any hit is near 4.6%.

SMILES | SKKanGAS inh | NLRP3 yeast inh | tim23-1 inh | TIM10 inh | tim10-1 inh | PfHsp90 yeast 2 | tim10-1 confirm | tim10 confirm
N#Cc1cnn2ccc(-c3cc(N4CCOCC4)ccc3[N+](=O)[O-])nc12 | -3 | 17 | -5 | -3 | 12 | 20 | · | ·
O=[N+]([O-])c1ccc2nc(C3CCCCC3)[nH]c2c1 | 1 | 9 | 27 | 7 | 14 | -16 | · | ·
Cc1ccc2oc(-c3cccc(NC(=O)/C=C/c4cccc([N+](=O)[O-])c4)c3C)nc2c1 | 16 | 19 | -9 | -12 | 18 | -4 | · | ·
COC(=O)N1C(=O)[C@](c2ccccc2)(C2CCCCC2)N1C(=O)OC | 9 | 12 | 49 | 43* | 49* | 3 | 32* | 39*
CC(C)(CO)NCC#Cc1ccccc1 | -2 | 4 | -4 | -8 | -13 | 2 | · | ·
CCc1c(C)c2c(C)nn(-c3ccccc3)c2oc1=O | 24 | 12 | -1 | 42* | 55* | -11 | 54* | 21
CCc1ccc(OCC(=O)N/N=C(\C)c2ccc3c(c2)OCCO3)cc1 | -3 | 38 | 44 | 13 | 23 | 28 | · | ·
c1ccc(N2CCCCC2)c(Nc2nc3ccccc3n3cnnc23)c1 | 8 | -1 | 28 | 13 | 16 | 18 | · | ·
O=C(c1ccco1)N1CCN(c2c([N+](=O)[O-])nn(-c3ccc(Cl)cc3)[n+]2[O-])CC1 | -1 | 3 | 29 | 11 | 17 | -3 | · | ·
CCc1ccc2[nH]c(=O)c(C3C(C#N)=C(N)Oc4c3ccc3cccnc43)cc2c1 (configuration not stated) | 58* | 20 | 36 | 25 | 41* | -11 | 12 | ·
CCOC(=O)C1=CN(Cc2cccc(F)c2)S(=O)(=O)N(C)C1c1ccccc1 (configuration not stated) | · | · | 49 | -5 | 17 | -8 | · | ·
COc1cc(C(=O)OCC(=O)c2cc(C)n(C)c2C)cc(OC)c1OC | 2 | 2 | 38 | 45* | 42* | · | 32 | 8
O=C(Nc1ccccc1C(=O)NCc1ccccc1)c1ccccc1 | · | 11 | 36 | 46* | 47* | 7 | 42* | 27
COc1ccc(C(C)(C)C)cc1NC(=O)CCCN1C(=O)CN(C)C1=O | · | -10 | -11 | -4 | -13 | -2 | · | ·
Fc1ccccc1CNCCC(Cc1ccccc1)c1ccc2c(c1)OCO2 (configuration not stated) | -12 | 5 | 13 | 10 | 47* | -11 | 28 | ·
COC(c1ccc(Cl)cc1)(c1ccc(Cl)cc1)C(Oc1nc(C)cc(C)n1)C(=O)O (configuration not stated) | 3 | 17 | 2 | 4 | 10 | 4 | · | ·
S=C(NCc1ccco1)Nc1ccc(Oc2ccccc2)cc1 | 5 | 30 | 26 | 46* | 45* | 23 | 28 | 37*
Cc1ccc(/C(N)=N/OC(=O)c2ccco2)cc1 | -2 | 13 | 38 | 52* | 46* | · | 34* | 37*
Cc1ccc(CN(C)C(=O)C2CCC(=O)N(C3CCCCCC3)C2)cc1 (configuration not stated) | -4 | 7 | 21 | 4 | 23 | 22 | · | ·
COc1ccccc1C(c1nnnn1CCc1ccccc1)N1CCCCCC1 (configuration not stated) | 0 | 9 | 41 | 43* | 42* | -12 | 26 | -22
Cc1ccnc(N2CCC(C(=O)Nc3cccc(C(F)(F)F)c3)CC2)n1 | 5 | 13 | 47 | 42* | 52* | -8 | 48* | 30*
O=C(OCC(=O)N1CCN(C(=O)c2ccco2)CC1)c1cn(-c2ccccc2)nc1-c1ccccc1 | -3 | 14 | 18 | 18 | 29 | 10 | · | ·
CCn1ccnc1CN1CCN(CCC(C)C)C(CCO)C1 (configuration not stated) | -2 | 8 | 2 | -15 | -18 | -18 | · | ·
CCN(CC)c1ncnc2c1ncn2Cc1c(Cl)cccc1Cl | 21 | 9 | 41 | 42* | 50* | -7 | 37* | -8
O=S(=O)(Nc1nc2ccccc2nc1NCC1CCCO1)c1cc(Cl)ccc1Cl (configuration not stated) | 19 | 2 | 31 | 5 | 15 | -15 | · | ·
SMILES | SKKanGAS inh | NLRP3 yeast inh | tim23-1 inh | TIM10 inh | tim10-1 inh | PfHsp90 yeast 2 | tim10-1 confirm | tim10 confirm
COc1ccc(-c2nc3c(-c4ccc(F)cc4)cnn3cc2C)cc1F | -15 | 29 | -2 | 2 | -8 | · | · | ·
Nc1nc2ccccc2n1/N=C/c1ccc2c(c1)OCO2 | 9 | 8 | 13 | 17 | 1 | · | · | ·
Cc1cc(C)cc(NC(=S)NC(=O)Cc2ccccc2)c1 | 3 | 23 | 47 | 40* | 44* | -8 | 30* | 40*
CCOC(=O)CNC(c1ccccc1)c1cc(Br)ccc1NC(=O)CCN1CCOCC1 (configuration not stated) | -6 | 45 | -13 | 55* | 45* | · | 40* | 40*
Cc1cccc(N(CC(=O)NC2CCCC2)C(=O)CCC(=O)Nc2ccccn2)c1 | -3 | 12 | 14 | -13 | 3 | 13 | · | ·
Nc1c(-c2ccc(Cl)cc2)cnn1-c1cc(C(F)(F)F)cc(C(F)(F)F)c1 | -2 | 1 | -1 | -5 | -5 | -21 | · | ·
CCOc1ccc2oc(C(=O)O)c(C)c2c1 | -5 | 17 | -4 | -13 | -3 | 32 | · | ·
O=C(COc1cc2oc(=O)cc(-c3ccccc3)c2cc1Cl)NCc1ccccn1 | -1 | 5 | -10 | -24 | 42* | -15 | -58 | ·
COc1ccc(CN(C)C(=O)c2ccc(Cl)c(S(=O)(=O)NCc3cccnc3)c2)cc1F | · | 15 | 1 | 5 | -9 | -3 | · | ·
CN(CC(=O)Nc1ccc(S(=O)(=O)N2CCCC2)cc1)CC(=O)Nc1ccc(F)c(F)c1F | 1 | 22 | 13 | -3 | 2 | 7 | · | ·
CC(C)N1CCC2(CC1)N=C(c1ccc3c(c1)OCO3)CC(c1cc(Cl)ccc1O)N2 (configuration not stated) | -13 | 40 | 42 | 51* | 53* | 120* | 45* | 51*
O=C(Nc1ccc(Cl)cc1)[C@@H]1[C@@H]2C(=O)N(c3ccc(Cl)cc3)C(=O)[C@@H]2[C@H]2C=CC=NN21 | 7 | -12 | 17 | -23 | 18 | · | · | ·
CCCCn1c(=O)[nH]c(=O)c2c1nc(-c1ccccn1)n2CC | -1 | 5 | 4 | -6 | 4 | 19 | · | ·
COC1CCCN(C(=O)c2ccc(OC3CCN(S(=O)(=O)N(C)C)CC3)cc2)C1 (configuration not stated) | 0 | 6 | 9 | 3 | 11 | -4 | · | ·
NS(=O)(=O)c1ccc(NCc2ccccc2OCc2ccc(F)cc2)cc1 | 8 | 1 | 38 | 9 | 44* | · | 19 | ·
S=c1[nH]nc(COc2ccccc2)n1/N=C/C(Cl)=C/c1ccccc1 | 20 | 38 | 44 | 52* | 60* | · | 56* | 46*
O=C(/C=C/c1cc2ccccc2o1)c1ccccc1O | -8 | 13 | 48 | 58* | 41* | -6 | 49* | 58*
O=C(CSCC(=O)OCn1nnc2ccccc2c1=O)Nc1ccc(Cl)cc1 | 8 | -7 | 47 | 51* | 62* | 14 | 55* | 25
CC(C)(C)c1ccc(NC(=S)NCc2cccs2)cc1 | -9 | 7 | 45 | 46* | 54* | 8 | 40* | 33*
COc1ccc(Cl)cc1NC(=O)c1cc(C)no1 | -5 | 21 | 10 | 5 | 12 | -1 | · | ·
